Active and inactive are the calls of the source. How the source made its calls: active means hit-call score of the fitted dose curve at least 0.9, where 1 is the maximum; inactive means score below 0.9.
Target: Hepatocyte nuclear factor 3-beta (Homo sapiens) (UniProt Q9Y261)
Assay: ATG_FoxA2_CIS: Attagene CIS-FACTORIAL HepG2 Assay for human Forkhead box A2 (FOXA2) (AID 2282942)
Conditions: HepG2 cis-reporter transcription factor activity, 24 h; actives raise or lower the signal
Method: ATG_CIS is a cell-based, multiplexed-readout assay that uses HepG2, a human liver cell line, with measurements taken at 24 hours after chemical dosing in a 24-well plate.ATG_FoxA2_CIS is one of 52 assay component(s) measured or calculated from the ATG_CIS assay. It is designed to make measurements of mRNA induction, a form of inducible reporter, as detected with fluorescence intensity signals by Reverse transcription polymerase chain reaction (RT-PCR) and Capillary electrophoresis technology.Data from the assay component ATG_FoxA2_CIS was analyzed into 1 assay endpoint. This assay endpoint, ATG_FoxA2_CIS, was analyzed with bidirectional fitting relative to DMSO as the negative control and baseline of activity. Using a type of inducible reporter, measures of mRNA for gain or loss-of-signal activity can be used to understand the reporter gene at the transcription factor-level as they relate to the gene FOXA2. Furthermore, this assay endpoint can be referred to as a primary readout, because this assay has produced multiple assay endpoints where this one serves a reporter gene function. To generalize the intended target to other relatable targets, this assay endpoint is annotated to the dna binding intended target family, where the subfamily is forkhead box protein.
Human liver HepG2 cells are transiently transfected with multiple reporter transcription units (MRTUs) in 6-well plates using FuGene 6 reagent (Roche; 3 ml FuGene/1 mg DNA). The MRTU constructs are regulated by a cis-regulating element (promoter). […] A major difference between the CIS and TRANS system is that in CIS activities of endogenous TFs are measured, whereas the TRANS assay evaluates changes in activities of exogenous, chimeric NR-Gal4 proteins. […] At the end of 24 hour incubation, total RNA was isolated using TriZol reagent (Invitrogen). The isolated RNA is then reverse-transcribed using oligo(dT) primer and Mo-MLV reverse transcriptase (Invitrogen) with DNAse I (Ambion) treatment for 30 min. The one-tenth of the produced cDNA was amplified by PCR using Taq DNA polymerase (Invitrogen) and two reporter sequence-specific primers. The PCR products were fluorescently labeled by primer extension with 6-arboxyfluorescein (6-FAM) 5'-labeled reporter sequence-specific primer (2 min at 95 C, 20 s at 68 C and 10 min at 72 C) and these products were digested with 5U of HpaI (New England Biolabs) for 2h at 37 C. The fragments were purified using Qiaquick PCR columns (Qiagen), analyzed on an ABI 3130xL genetic analyzer (Applied Biosystems) with peak positions identified by using a set of X-rhodamine (ROX)-labeled MapMarker1000 molecular weight standards (BioVentures). The raw capillary electrophoresis data was processed using Attagraph software (Attagene).

Chain of Hepatocyte nuclear factor 3-beta (Homo sapiens) (Q9Y261 whole entry, looked up): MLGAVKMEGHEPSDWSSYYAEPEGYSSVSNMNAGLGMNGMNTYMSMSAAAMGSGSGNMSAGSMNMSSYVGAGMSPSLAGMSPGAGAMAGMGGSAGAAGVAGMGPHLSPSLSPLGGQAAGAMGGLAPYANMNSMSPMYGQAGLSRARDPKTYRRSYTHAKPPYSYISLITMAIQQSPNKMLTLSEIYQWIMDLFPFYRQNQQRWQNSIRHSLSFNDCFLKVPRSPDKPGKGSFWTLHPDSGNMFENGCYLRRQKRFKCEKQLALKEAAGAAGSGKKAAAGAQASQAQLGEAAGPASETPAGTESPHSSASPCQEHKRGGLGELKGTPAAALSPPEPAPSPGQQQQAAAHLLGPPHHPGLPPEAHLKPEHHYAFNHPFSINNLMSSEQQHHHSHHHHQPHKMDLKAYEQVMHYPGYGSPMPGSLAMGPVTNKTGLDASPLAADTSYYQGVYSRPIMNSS

| SMILES | outcome | AC50 |
| --- | --- | --- |
| O=C(O)c1cccc(C(F)(F)F)c1 | inactive | – |
| CC(C)C[C@H]1C(=O)N2CCC[C@H]2[C@]2(O)O[C@](NC(=O)[C@@H]3C=C4c5cccc6[nH]c(Br)c(c56)C[C@H]4N(C)C3)(C(C)C)C(=O)N12 | inactive | – |
| CCCCCCOC(=O)CCCCC | inactive | – |
| [Ca+2] | inactive | – |
| O=C(O)Cc1cccc2ccccc12 | inactive | – |
| O=c1oc(=O)c2cc3c(=O)oc(=O)c3cc12 | inactive | – |
| COc1cc(C(C)(C)C)c(O)c(C(C)(C)C)c1 | inactive | – |
| CC(C)Oc1ccccc1O | inactive | – |
| CC(=O)O[C@H](CC(=O)[O-])C[N+](C)(C)C | inactive | – |
| O=c1[nH]c(=O)n([C@H]2CCCO2)cc1F | inactive | – |
| CO[Si](C)(OC)c1ccccc1 | inactive | – |
| NNc1nc(-c2ccc(N)cc2)cs1 | inactive | – |
| Cc1ccc(O)c(C(C)(C)C)c1 | inactive | – |
| O=C1NC(=O)c2ccccc21 | inactive | – |
| O=Nc1ccc(Nc2ccccc2)cc1 | – | 47.9 µM (active) |
| CCCC(=O)OCCC(C)CCC=C(C)C (stereo not given) | inactive | – |
| Nc1cc(Cl)c(O)c(Cl)c1 | inactive | – |
| CC1CCC(C(C)CS)CC1S (stereo not given) | inactive | – |
| S=C(S)NCCNC(=S)S | inactive | – |
| COC(=O)C1=C(C)NC(C)=C(C(=O)OCCN(C)Cc2ccccc2)C1c1cccc([N+](=O)[O-])c1 (stereo not given) | inactive | – |

| SMILES | outcome | AC50 |
| --- | --- | --- |
| ClCCCl | inactive | – |
| CC[Si](OC(C)=O)(OC(C)=O)OC(C)=O | inactive | – |
| O=C1O[C@@H]2[C@@H](O)[C@H](O)O[C@@H]2[C@H]1O | inactive | – |
| CC(C)C1CCC(O)CC1 (stereo not given) | inactive | – |
| OCCOc1cccc(OCCO)c1 | inactive | – |
| CCCCCOC(=O)CCC | inactive | – |
| CC[C@]12CCCN3CCc4c(n(c5ccccc45)[C@@](O)(C(=O)OC)C1)[C@@H]32 | inactive | – |
| CC(C#N)(CCC(=O)O)N=NC(C)(C#N)CCC(=O)O (stereo not given) | inactive | – |
| Cc1cc(C2(c3cc(C)c(O)cc3C)OS(=O)(=O)c3ccccc32)c(C)cc1O | inactive | – |
| CC(=O)C(C)=O | inactive | – |
| CCC(=O)OCc1ccccc1 | inactive | – |
| CC1(C)[C@H](C(=O)OCc2cccc(Oc3ccccc3)c2)[C@@H]1C=C(Cl)Cl | inactive | – |
| CSc1nc(NC2CC2)nc(NC(C)(C)C)n1 | inactive | – |
| c1ccc2c(c1)c1cccc3ccc4cccc2c4c31 | inactive | – |
| Nc1cc([N+](=O)[O-])ccc1O | inactive | – |
| CC(C)=CCC/C(C)=C/COC=O | inactive | – |
| O=P(c1ccccc1)(c1ccccc1)c1ccccc1 | inactive | – |
| CC(c1cc2ccccc2s1)N(O)C(N)=O (stereo not given) | inactive | – |
| CC(CCO)CCCC(C)(C)O (stereo not given) | inactive | – |
| CN(C)CCOCCN(C)C | inactive | – |
